Test results: PubChem BioAssay (NCATS)
A number with no mark means an inactive call. Records with an inconclusive call do not appear. Calls of active or inactive are those of the source. Unless noted, the call rests on the fitted dose curve; in most records, active means well fitted curve in the direction sought with a large enough effect; inconclusive means small, poorly fitted or top-dose-only effect, or another doubt; inactive means no such curve, though single readings can be large; an effect the other way counts as inactive or inconclusive.

Key:
[1] = target: Lysosomal acid glucosylceramidase (Homo sapiens) (UniProt P04062); assay: Glucocerebrosidase-p2 (AID 348; in the data active means potency below about 10 µM; further: potency means the concentration at half of the fitted maximal effect); conditions: purified GBA, blue fluorogenic substrate, 40 min
Method in brief: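 Compounds titrated from 0.6 nM upwards against 0.2 nM enzyme in pH 5.9 citric acid/KH2PO4, taurocholate, tween-20; blue fluorogenic substrate 80 uM, 40 min room temperature, stopped and read Ex 365/Em 440 for AC50.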

[2] = AP1 Signaling Pathway (AID 357; active means well fitted curve in either direction with a large enough effect, not every such curve was filed as active;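 further: ME-180 reporter cells stimulated with EGF at its EC50 level; on the % scale 0 is the no-effect control and ±100 the full control effect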); conditions: ME-180 AP-1-bla reporter, EGF-induced, beta-lactamase ratio, 5 h; at 7.69 µM (top of the series) unless noted
Method in brief: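 Titration-series screen for positive or negative modulators of EC50 EGF-induced signaling in ME-180 cells carrying an AP-1-driven beta-lactamase reporter. After 5 hours at 37 degrees Celsius, CCF4 460nm/530nm emission ratio gave %Activity; AC50 values derived.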

[3] = NFAT Signaling Pathway (AID 444; active means well fitted curve in either direction with a large enough effect, not every such curve was filed as active;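 further: carbachol stimulus at about its EC50 of 1 µM final; on the % scale 0 is the no-effect control and ±100 the full control effect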); conditions: Jurkat NFAT-bla M1, carbachol, beta-lactamase ratio, 5 h; at 7.69 µM (top of the series) unless noted
Method in brief: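 Read-out: CCF4 FRET ratio (460 nm/530 nm) after 1 h RT dye loading, used for %activity and AC50 from titration series. Cells: Jurkat NFAT-β-lactamase/M1 line, treated with compound plus 1 uM carbachol for 5 h, 37 °C.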

[4] = Stat Signaling Pathway (AID 446; active means well fitted curve in either direction with a large enough effect, not every such curve was filed as active;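 further: ME-180 cervical cancer cells given 40 pM IL-6 alongside compound; SIE-controlled beta-lactamase reporter measured as 460/530 nm FRET emission ratio; on the % scale 0 is the no-effect control and ±100 the full control effect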); conditions: ME-180 SIE beta-lactamase reporter, IL-6 stimulated, 5 h; series mostly up to 7.69 µM
Method in brief: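 IL-6/STAT signaling read in ME-180 cells via an SIE beta-lactamase reporter. Stimulus was 40 pM IL-6 (its AC50) for 5 hrs, so both activation and inhibition register.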

[5] = target: Glucocorticoid receptor (Homo sapiens) (UniProt P04150); assay: GR-EFC Redistribution (AID 451; calls by dose curve; further: potency means the concentration at half of the fitted maximal effect); conditions: CHO-K1 GR-EFC translocation, beta-gal luminescence, 2 h
Method in brief: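 Translocation of GR-ED fusion to nuclear EA restores b-gal, read by luminescence after 1 h room-temperature detection. Engineered CHO-K1 biosensor cells, 1,000/well, exposed 2 h at 37 C to titrations up to 46 uM final.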

[6] = target: Mitogen-activated protein kinase 10 (Mus musculus) (UniProt Q61831); assay: JNK3 AlphaScreen Assay (AID 530; active means well fitted curve in either direction with a large enough effect, not every such curve was filed as active;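 further: kinase came from lysate of stimulated human HepG2 cells; signal reports phosphorylation of biotinylated GST-cJun 1-79 at Ser73 with 10 µM ATP; on the % scale 0 is the no-effect control and ±100 the full control effect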); conditions: JNK3 lysate, c-Jun phosphorylation; series mostly up to 57.1 µM
Method in brief: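 Room-temperature AlphaScreen kinase assay; pre-activated HepG2 lysate as JNK3 source, biotin-GST-cJun(1-79) substrate, 10 uM ATP, compound 15 min preincubation.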

[7] = target: 3',5'-cyclic-AMP phosphodiesterase 4B (Homo sapiens) (UniProt Q07343); assay: qHTS Assay for Inhibitors of PDE-IV (AID 607; active means well fitted activation curve with a large enough effect in the main read-out, with a control signal flat, not every such curve was filed as active; further: % of control where 0% means no effect); conditions: HEK293 ACTOne CNG channel cells, membrane potential fluorescence; series mostly up to 22.9 µM
Method in brief: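 Live HEK293 cells with a modified cyclic nucleotide-gated (CNG) channel report intracellular cAMP via membrane-potential dye fluorescence (ex 535/em 590 nm). Endogenous PDE-IV was targeted. Compounds were tested at up to 22.9 uM final; RO 20-1724 100 uM served as control.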

[8] = target: Dual specificity protein kinase CLK4 (Homo sapiens) (UniProt Q9HAZ1); assay: qHTS Assay for Inhibitors of CDC-like Kinase 4 (Kinase-Glo Assay) (AID 1770); conditions: recombinant Clk4, Kinase-Glo ATP depletion luminescence; series mostly up to 66.7 µM; further: nearly all actives have a fitted effect of over 65% in size; further: potency means the concentration at half of the fitted maximal effect
Method in brief: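 Recombinant human Clk4 (25 nM) phosphorylated RS repeat peptide (100 uM) with 1 uM ATP in Tris pH 7.5/MgCl2/EGTA/DTT/Triton buffer for 4.5 h at room temperature. Residual ATP was quantified by Kinase-Glo luciferase luminescence.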

[9] = target: Dual specificity protein kinase CLK4 (Homo sapiens) (UniProt Q9HAZ1); assay: qHTS Assay for Inhibitors of CDC-like Kinase 4 (ADP-Glo Assay) (AID 1771); conditions: recombinant CLK4, ADP-Glo luminescence; series mostly up to 80 µM; further: nearly all actives have a fitted effect of over 70% in size; further: potency means the concentration at half of the fitted maximal effect
Method in brief: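 Kinase reaction: Clk4 at 25 nM, RS repeat peptide substrate at 100 uM, ATP at 1 uM, 1 hr, room temperature. Product ADP detected as luciferase signal via ADP-Glo.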

[10] = target: Dual specificity protein kinase CLK4 (Homo sapiens) (UniProt Q9HAZ1); assay: qHTS Assay for Inhibitors of CDC-like Kinase 4 (ADP-FP Assay) (AID 1795); conditions: Transcreener ADP fluorescence polarization; series mostly up to 50 µM; further: nearly all actives have a fitted effect of over 60% in size; further: potency means the concentration at half of the fitted maximal effect
Method in brief: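 Recombinant human Clk4 (6.25 nM) phosphorylated RS repeat peptide (100 uM) with 1 uM ATP in Tris pH 7.5/MgCl2/EGTA/DTT/Triton buffer for one hour. ADP was quantified by Transcreener competitive fluorescence polarization against an ADP calibration curve.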

[11] = qHTS Assay for Identification of Small Molecule Agonists for Hypoxia Response Element Signaling Pathway (AID 914; active means well fitted activation curve with a large enough effect in the signal ratio, with a control signal flat, not every such curve was filed as active; the % refers to the signal ratio; further: potency means the concentration at half of the fitted maximal effect; on activation: % of control where 0% means no effect); conditions: ME-180 (cervical carcinoma) HRE-bla reporter, beta-lactamase ratio, CoCl2, 17 h; activation: hits give high values
Method in brief: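 HRE-bla ME-180 assay for agonist-like enhancement of an EC50 CoCl2 stimulus: 17 h at 37 degrees Celsius, CCF4 for 2.5 h, ratiometric 460/530 nm signal converted to %Activity and fitted to AC50.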

[12] = target: Ubiquitin carboxyl-terminal hydrolase 1 (Homo sapiens) (UniProt O94782); assay: Inhibitors of USP1/UAF1: Pilot qHTS (AID 504865); conditions: purified USP1/UAF1, Ub-rhodamine cleavage fluorescence; series mostly up to 54.9 µM; further: nearly all actives have a fitted effect of over 35% in size; further: potency means the concentration at half of the fitted maximal effect
Method in brief: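 USP1/UAF1 complex (1nM) preincubated with compound 15 min at room temperature, then Ub-Rho substrate (150nM final) added. Fluorescence read kinetically at 480/540 nm, 6 reads every 60 seconds. Buffer: 50mM HEPES pH 7.8, 0.5mM EDTA, 0.1 mg/ml BSA, 1mM TCEP, 0.01% Tween-20.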

[13] = target: Glucocorticoid receptor (Homo sapiens) (UniProt P04150); assay: GR-GFP Redistribution (AID 450;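 active means compounds whose dose series gives a full or clear partial fitted curve of increased nuclear translocation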; further: potency means the concentration at half of the fitted maximal effect); conditions: U2OS GR-GFP nuclear translocation, laser cytometry, 2 h
[14] = target: Cytochrome P450 1A2 (Homo sapiens) (UniProt P05177); assay: p450-cyp1a2 (AID 410; calls by dose curve; further: potency means the concentration at half of the fitted maximal effect); conditions: recombinant CYP1A2, luciferin-ME demethylation, luminescence; series mostly up to 57 µM
Method in brief: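 Inhibition was calculated relative to 57 uM furafylline (full inhibition). The reaction used human CYP1A2 at 20nM with Luciferin-ME at its Km, 100uM, driven by an NADPH-regenerating system for 60 min at room temperature.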

[15] = target: Cytochrome P450 3A4 (Homo sapiens) (UniProt P08684); assay: qHTS Assay for Activators of Cytochrome P450 3A4 (AID 885); conditions: recombinant CYP3A4, Luciferin-PPXE luminescence, 60 min; series mostly up to 57.1 µM; further: nearly all actives have a fitted effect of over 65% in size
Method in brief: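 Quantitative HTS format: compounds preincubated with 20nM human CYP3A4 and Luciferin-PPXE substrate at KM, reaction started by NADPH regeneration, stopped after 60 min, luciferase luminescence read 20 min later.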

[16] = target: Cytochrome P450 2D6 (Homo sapiens) (UniProt P10635); assay: qHTS Assay for Inhibitors and Substrates of Cytochrome P450 2D6 (AID 891); conditions: recombinant CYP2D6, luciferin-ME EGE luminescence; series mostly up to 57.1 µM; further: potency means the concentration at half of the fitted maximal effect; nearly all actives have a fitted effect of over 60% in size
Method in brief: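 Human CYP2D6 (5 nM) with 30 uM Luciferin-ME EGE (at Km) in 100 mM KPO4, compound preincubated 10 min, then NADPH regeneration system for 60 min at room temperature. Luciferin read by luminescence; normalized to 1.43 uM quinidine.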

[17] = target: Cytochrome P450 3A4 (Homo sapiens) (UniProt P08684); assay: qHTS Assay for Inhibitors and Substrates of Cytochrome P450 3A4 (AID 884); conditions: recombinant CYP3A4, Luciferin-PPXE luminescence; series mostly up to 57.1 µM; further: potency means the concentration at half of the fitted maximal effect; nearly all actives have a fitted effect of over 50% in size
Method in brief: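 20 nM human CYP3A4 with 25 uM Luciferin-PPXE (at KM) in 200 mM KPO4, preincubated 10 min with compound; NADPH regeneration started a 60 min RT reaction. Luciferin detected by luminescence, normalized to 57 uM ketoconazole as full inhibition.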

[18] = target: Cytochrome P450 2C19 (Homo sapiens) (UniProt P33261); assay: qHTS Assay for Inhibitors and Substrates of Cytochrome P450 2C19 (AID 899); conditions: recombinant CYP2C19, luciferin-H EGE luminescence; series mostly up to 57.1 µM; further: potency means the concentration at half of the fitted maximal effect; nearly all actives have a fitted effect of over 60% in size
Method in brief: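 Luminescence readout of luciferin formed from 10uM Luciferin-H EGE (KM level) by 5 nM CYP2C19 in 50mM KPO4. 60 min NADPH-driven reaction at 37C after 10 min compound preincubation; data scaled to 57uM ketoconazole inhibition.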

[19] = target: Cytochrome P450 2C9 (Homo sapiens) (UniProt P11712); assay: qHTS Assay for Inhibitors and Substrates of Cytochrome P450 2C9 (AID 883); conditions: recombinant CYP2C9, luciferin-H luminescence, 60 min; series mostly up to 57.1 µM; further: potency means the concentration at half of the fitted maximal effect; nearly all actives have a fitted effect of over 60% in size
Method in brief: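 Luminescent read-out of deoxyluciferin hydroxylation, normalized to 57uM sulphaphenazole (AC100). Reaction: 10nM enzyme, 100uM Luciferin-H (equal to KM), 25mM KPO4, 10 min compound preincubation, then 60 min with NADPH regeneration, both at 37C.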

Lysosomal acid glucosylceramidase (Homo sapiens), sequence (P04062 whole entry, looked up): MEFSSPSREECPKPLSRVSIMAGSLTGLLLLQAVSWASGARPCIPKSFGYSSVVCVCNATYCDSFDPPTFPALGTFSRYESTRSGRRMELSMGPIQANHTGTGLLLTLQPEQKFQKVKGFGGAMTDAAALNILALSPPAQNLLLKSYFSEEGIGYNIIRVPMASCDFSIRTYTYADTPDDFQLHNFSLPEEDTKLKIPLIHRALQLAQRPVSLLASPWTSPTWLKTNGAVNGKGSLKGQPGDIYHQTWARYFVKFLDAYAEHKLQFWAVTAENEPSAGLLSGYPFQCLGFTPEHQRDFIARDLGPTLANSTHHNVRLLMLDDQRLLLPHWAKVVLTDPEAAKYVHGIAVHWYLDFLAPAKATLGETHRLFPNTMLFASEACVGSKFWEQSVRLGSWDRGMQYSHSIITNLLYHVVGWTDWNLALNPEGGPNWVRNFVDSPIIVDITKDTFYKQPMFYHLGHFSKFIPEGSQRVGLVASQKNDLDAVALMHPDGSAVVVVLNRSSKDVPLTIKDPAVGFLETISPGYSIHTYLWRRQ
Glucocorticoid receptor (Homo sapiens), sequence (P04150 whole entry, looked up, the tested form may be a part): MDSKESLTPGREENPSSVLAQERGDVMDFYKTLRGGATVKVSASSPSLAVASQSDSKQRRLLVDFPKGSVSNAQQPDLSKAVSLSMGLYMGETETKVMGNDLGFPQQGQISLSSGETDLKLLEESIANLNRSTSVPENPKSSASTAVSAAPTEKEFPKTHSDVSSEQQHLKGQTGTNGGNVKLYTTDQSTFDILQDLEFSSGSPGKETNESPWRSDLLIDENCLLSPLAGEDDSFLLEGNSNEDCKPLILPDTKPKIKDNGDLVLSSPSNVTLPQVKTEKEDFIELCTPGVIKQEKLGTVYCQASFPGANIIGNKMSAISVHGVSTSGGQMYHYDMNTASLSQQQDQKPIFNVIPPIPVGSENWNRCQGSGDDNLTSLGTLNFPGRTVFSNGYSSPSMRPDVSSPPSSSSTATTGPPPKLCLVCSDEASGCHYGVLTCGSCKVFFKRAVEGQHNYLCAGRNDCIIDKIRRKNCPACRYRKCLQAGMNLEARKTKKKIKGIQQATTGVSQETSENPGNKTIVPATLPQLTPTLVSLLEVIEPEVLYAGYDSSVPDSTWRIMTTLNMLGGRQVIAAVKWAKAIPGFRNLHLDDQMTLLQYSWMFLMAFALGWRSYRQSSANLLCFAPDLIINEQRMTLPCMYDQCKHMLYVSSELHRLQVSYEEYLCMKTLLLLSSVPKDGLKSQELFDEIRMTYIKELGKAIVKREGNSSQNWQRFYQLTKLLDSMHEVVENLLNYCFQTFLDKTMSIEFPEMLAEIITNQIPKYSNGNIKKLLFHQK
3',5'-cyclic-AMP phosphodiesterase 4B (Homo sapiens), sequence (Q07343 whole entry, looked up): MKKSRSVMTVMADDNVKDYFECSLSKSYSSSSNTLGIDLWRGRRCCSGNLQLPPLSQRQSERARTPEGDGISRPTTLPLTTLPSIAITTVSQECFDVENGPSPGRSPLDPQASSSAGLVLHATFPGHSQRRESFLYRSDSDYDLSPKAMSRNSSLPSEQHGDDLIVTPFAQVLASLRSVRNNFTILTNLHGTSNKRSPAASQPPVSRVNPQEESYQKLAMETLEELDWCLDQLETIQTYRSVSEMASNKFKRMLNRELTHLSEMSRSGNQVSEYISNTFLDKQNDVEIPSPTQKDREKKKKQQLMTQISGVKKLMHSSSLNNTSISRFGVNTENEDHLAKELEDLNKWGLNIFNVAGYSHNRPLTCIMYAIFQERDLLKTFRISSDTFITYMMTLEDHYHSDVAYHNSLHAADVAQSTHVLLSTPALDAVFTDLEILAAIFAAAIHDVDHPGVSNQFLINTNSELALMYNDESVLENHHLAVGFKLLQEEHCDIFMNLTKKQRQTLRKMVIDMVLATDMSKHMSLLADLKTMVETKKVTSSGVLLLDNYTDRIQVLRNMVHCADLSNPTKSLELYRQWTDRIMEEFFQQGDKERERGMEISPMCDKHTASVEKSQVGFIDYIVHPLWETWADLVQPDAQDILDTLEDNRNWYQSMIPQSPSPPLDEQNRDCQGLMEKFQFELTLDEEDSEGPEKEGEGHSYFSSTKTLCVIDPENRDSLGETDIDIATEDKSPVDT
Ubiquitin carboxyl-terminal hydrolase 1 (Homo sapiens), sequence (O94782 whole entry, looked up): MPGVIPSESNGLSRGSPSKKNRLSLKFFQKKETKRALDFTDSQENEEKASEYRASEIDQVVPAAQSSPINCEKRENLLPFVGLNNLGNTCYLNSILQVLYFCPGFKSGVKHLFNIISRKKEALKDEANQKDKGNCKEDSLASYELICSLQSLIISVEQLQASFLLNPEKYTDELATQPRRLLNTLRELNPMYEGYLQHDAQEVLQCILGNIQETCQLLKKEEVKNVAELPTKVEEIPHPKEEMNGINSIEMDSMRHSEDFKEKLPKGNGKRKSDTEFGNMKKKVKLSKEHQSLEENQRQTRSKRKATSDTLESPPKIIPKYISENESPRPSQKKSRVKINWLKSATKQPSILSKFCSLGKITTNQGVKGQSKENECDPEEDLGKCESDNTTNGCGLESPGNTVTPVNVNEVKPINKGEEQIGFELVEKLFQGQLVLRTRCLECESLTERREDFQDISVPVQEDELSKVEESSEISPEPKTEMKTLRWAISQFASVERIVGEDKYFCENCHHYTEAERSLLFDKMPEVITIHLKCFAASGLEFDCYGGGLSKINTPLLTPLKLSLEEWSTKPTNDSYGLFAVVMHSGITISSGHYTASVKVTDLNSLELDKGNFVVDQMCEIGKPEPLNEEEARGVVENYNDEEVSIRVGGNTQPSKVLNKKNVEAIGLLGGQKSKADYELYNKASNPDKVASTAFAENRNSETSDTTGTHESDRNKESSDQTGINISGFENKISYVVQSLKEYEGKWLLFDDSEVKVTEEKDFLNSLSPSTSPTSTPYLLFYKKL
Cytochrome P450 3A4 (Homo sapiens), sequence (P08684 whole entry, looked up): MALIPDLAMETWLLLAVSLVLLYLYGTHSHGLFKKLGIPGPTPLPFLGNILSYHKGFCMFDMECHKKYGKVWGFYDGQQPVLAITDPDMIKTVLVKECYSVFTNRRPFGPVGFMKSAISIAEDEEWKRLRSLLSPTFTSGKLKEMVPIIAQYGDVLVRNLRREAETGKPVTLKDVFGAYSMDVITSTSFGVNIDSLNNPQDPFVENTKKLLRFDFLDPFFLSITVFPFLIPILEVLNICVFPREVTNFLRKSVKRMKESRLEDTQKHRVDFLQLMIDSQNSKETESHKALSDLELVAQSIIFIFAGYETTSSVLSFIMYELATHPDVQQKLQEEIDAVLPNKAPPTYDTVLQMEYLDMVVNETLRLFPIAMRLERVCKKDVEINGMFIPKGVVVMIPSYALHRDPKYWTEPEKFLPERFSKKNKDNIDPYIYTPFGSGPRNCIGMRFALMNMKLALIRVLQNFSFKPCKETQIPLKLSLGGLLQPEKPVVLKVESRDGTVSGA
Dual specificity protein kinase CLK4 (Homo sapiens), sequence (Q9HAZ1 whole entry, looked up): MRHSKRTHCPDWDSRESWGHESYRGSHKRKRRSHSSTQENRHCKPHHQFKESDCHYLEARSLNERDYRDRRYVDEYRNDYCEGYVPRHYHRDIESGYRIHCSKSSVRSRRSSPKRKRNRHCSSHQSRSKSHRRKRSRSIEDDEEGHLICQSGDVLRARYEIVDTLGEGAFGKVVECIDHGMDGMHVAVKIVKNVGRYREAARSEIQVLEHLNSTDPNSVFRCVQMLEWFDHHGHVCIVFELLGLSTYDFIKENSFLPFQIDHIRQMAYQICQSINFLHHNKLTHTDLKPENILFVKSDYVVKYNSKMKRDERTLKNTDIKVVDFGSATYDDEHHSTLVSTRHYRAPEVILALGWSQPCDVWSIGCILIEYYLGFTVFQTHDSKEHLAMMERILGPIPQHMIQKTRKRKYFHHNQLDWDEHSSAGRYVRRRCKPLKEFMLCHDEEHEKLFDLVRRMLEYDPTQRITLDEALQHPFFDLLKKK
Cytochrome P450 1A2 (Homo sapiens), sequence (P05177 whole entry, looked up): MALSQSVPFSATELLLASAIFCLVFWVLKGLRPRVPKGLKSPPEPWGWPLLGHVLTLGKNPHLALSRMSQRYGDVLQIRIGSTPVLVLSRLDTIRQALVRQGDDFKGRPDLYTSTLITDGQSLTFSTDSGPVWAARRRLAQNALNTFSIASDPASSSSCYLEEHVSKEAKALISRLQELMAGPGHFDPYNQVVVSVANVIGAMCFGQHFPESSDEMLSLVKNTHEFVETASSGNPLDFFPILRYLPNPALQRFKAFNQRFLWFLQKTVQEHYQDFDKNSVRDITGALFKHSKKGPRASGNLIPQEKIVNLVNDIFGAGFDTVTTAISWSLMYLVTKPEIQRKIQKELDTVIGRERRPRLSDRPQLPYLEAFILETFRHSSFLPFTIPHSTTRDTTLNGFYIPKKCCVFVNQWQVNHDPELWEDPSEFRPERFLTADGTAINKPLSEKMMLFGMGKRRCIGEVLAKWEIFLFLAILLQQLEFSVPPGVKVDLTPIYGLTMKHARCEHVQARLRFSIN
Cytochrome P450 2D6 (Homo sapiens), sequence (P10635 whole entry, looked up): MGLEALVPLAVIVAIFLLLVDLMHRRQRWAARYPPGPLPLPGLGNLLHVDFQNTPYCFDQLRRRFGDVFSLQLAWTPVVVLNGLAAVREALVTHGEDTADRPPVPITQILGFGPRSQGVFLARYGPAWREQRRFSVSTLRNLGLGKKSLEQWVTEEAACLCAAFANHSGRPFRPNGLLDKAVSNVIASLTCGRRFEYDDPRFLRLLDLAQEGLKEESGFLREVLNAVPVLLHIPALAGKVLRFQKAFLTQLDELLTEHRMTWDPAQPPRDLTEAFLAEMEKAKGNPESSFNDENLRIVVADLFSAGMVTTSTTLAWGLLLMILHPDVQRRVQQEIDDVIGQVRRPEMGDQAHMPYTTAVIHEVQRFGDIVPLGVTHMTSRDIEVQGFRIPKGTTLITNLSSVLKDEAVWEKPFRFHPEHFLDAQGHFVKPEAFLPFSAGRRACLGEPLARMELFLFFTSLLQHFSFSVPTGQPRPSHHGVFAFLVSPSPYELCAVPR

SMILES | Potency [1] | activity change, negative = inhibition [2] | activity change, negative = inhibition [3] | outcome [4] | Potency [5] | Potency [6] | Potency [7] | Potency [8] | Potency [9] | Potency [10] | Potency [11] | Potency [12] | Potency [13] | Potency [14] | outcome [15] | Potency [16] | Potency [17] | activation [11] | Potency [18] | Potency [19]
COc1ccc(Oc2ncc3nc(-c4ccc(F)cc4)c(=O)n(C[C@H]4CCCO4)c3n2)cc1 | > 11.4 µM | -23.4% | 0.101% | inactive | > 46 µM | inactive | inactive | inactive | inactive | inactive |  |  |  |  |  |  |  |  |  | 
CCNc1ncc2nc(-c3ccc(OC)cc3)c(=O)n(C)c2n1 | > 11.4 µM | 22.4% |  |  | > 46 µM | inactive |  | inactive | inactive | inactive | 3.98 µM (active) | inactive |  |  |  |  |  |  |  | 
COc1ccc(Oc2ncc3nc(-c4ccc(F)cc4)c(=O)n(CCC#N)c3n2)cc1 | > 11.4 µM | -16.1% | 1.8% | inactive | > 46 µM |  | inactive | inactive | inactive | inactive |  | inactive | > 9.22 µM |  |  |  |  |  |  | 
O=c1c(CCc2ccccc2)nc2cnc(N3CCNCC3)nc2n1Cc1cccs1 | > 11.4 µM | 7.64% | 3.16% |  | > 46 µM | inactive | inactive | inactive | inactive | inactive |  | inactive | > 9.22 µM |  |  |  |  |  |  | 
CN(C)c1ccc(-c2cc(N(C)Cc3ccco3)ncn2)cc1 |  | -23.1% | 3.68% | inactive | > 46 µM |  | inactive | 25.1 µM (active) | 31.6 µM (active) | inactive |  | inactive | > 46 µM | 0.316 µM (active) | inactive | 7.94 µM (active) |  |  |  | 
COc1cccc(-c2ccc3ncnc(NCc4cnc(C)cn4)c3c2)c1 | > 11.4 µM |  | 27.1% | inactive | > 46 µM |  | inactive | 3.16 µM (active) | 2.51 µM (active) | 1.41 µM (active) |  | inactive |  | 2.51 µM (active) | inactive |  | 7.94 µM (active) | -8.99% |  | 
CN(Cc1ccco1)c1nc(-c2ccccc2C(F)(F)F)nc2ccccc12 | > 11.4 µM | 23.8% |  | inactive | > 46 µM | inactive |  | 20 µM (active) | 28.2 µM (active) | inactive |  | 28.2 µM (active) | > 46 µM | 2 µM (active) | inactive | 7.94 µM (active) |  |  | 7.94 µM (active) | 
COc1ccccc1CNc1ncnc2ccc(-c3cccc(NS(C)(=O)=O)c3)cc12 | > 11.4 µM |  | 24.7% | inactive | > 46 µM | inactive |  | 11.2 µM (active) | 14.1 µM (active) | 7.08 µM (active) |  | inactive | > 46 µM | 3.98 µM (active) | inactive |  | 3.16 µM (active) |  |  | 
CN1CCN(c2ncc3nc(CCc4ccccc4)c(=O)n(CCc4ccccc4)c3n2)CC1 | > 11.4 µM | -6.08% | -18.1% | inactive | > 46 µM | inactive |  | inactive | inactive | inactive |  | inactive | > 9.22 µM |  |  |  |  |  |  | 
CN(C)c1ncnc2ccc(-c3cccc(NS(C)(=O)=O)c3)cc12 | > 11.4 µM | -26.5% |  | inactive | > 46 µM | inactive | inactive | 11.2 µM (active) | 12.6 µM (active) | 12.6 µM (active) |  |  | > 46 µM |  |  |  |  |  |  | 
CN(C)c1ncc2nc(-c3ccccc3)c(=O)n(C)c2n1 | > 11.4 µM |  |  |  | > 46 µM |  |  | inactive | inactive | inactive | 2.51 µM (active) | inactive |  | 1 µM (active) |  |  |  |  |  | 
COCCn1c(=O)c(-c2ccccc2)nc2cnc(Oc3cccc(Cl)c3)nc21 | > 11.4 µM |  | -9.21% | inactive | > 46 µM | inactive | inactive | inactive | inactive | inactive |  | inactive | > 9.22 µM | 1 µM (active) | inactive |  |  |  |  | 0.501 µM (active)
COc1ccccc1-c1ccc2ncnc(N3CCNCC3)c2c1 | > 11.4 µM | 4.97% | 5.04% | inactive | > 46 µM | inactive | inactive | 4.47 µM (active) | 14.1 µM (active) | 7.94 µM (active) |  | inactive | > 46 µM |  |  |  |  |  |  | 
COc1ccccc1-c1ccc2ncnc(N3CCOCC3)c2c1 | > 11.4 µM |  | 18.9% | inactive | > 46 µM | inactive |  | 11.2 µM (active) | 12.6 µM (active) | 11.2 µM (active) |  |  | > 46 µM | 0.631 µM (active) | inactive |  | 6.31 µM (active) |  | 1.26 µM (active) | 
